Test results published in PubChem BioAssay (EPA / NIEHS).
Activity calls are given as the source filed them. Rule for the calls: active = hit-call score of the fitted dose curve at least 0.9, where 1 is the maximum; inactive = score below 0.9.

Each compound was assayed on ABC Transporter (ABCC2), ABCC2 (gene 1244) (assay: LTEA_HepaRG_ABCC2: Life Technologies and Expression Analysis (LTEA) Assay for ABC Transporter (ABCC2) using HepaRG (AID 2283464)). Settings: mRNA level, 48 h; actives raise or lower the signal.
Summary of the method: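 After plating and 48 h culture, HepaRG medium is replaced with serum-free induction medium and chemicals are added (8 concentrations, max 100 uM, 0.5% DMSO) for 48 h. Total RNA then undergoes qRT-PCR for ABCC2 with housekeeping normalization.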
With `CNC(=O)Oc1cccc2ccccc12` the outcome was “inactive”.
`CCSC(=O)N1CCCCCC1` was tested, and the outcome was “inactive”.
With `COc1ccc(-c2ccccc2)cc1NNC(=O)OC(C)C` the outcome was “inactive”.
For `CC(C)=CC1C(C(=O)OCc2coc(Cc3ccccc3)c2)C1(C)C` (configuration not stated), the AC50 was 50 µM (active).
With `OC(c1ccc(Cl)cc1)(c1ccc(Cl)cc1)C(Cl)(Cl)Cl` the outcome was “inactive”.
`COC(=O)NS(=O)(=O)c1ccc(N)cc1` was tested, and the outcome was “inactive”.
`CC(C)Oc1cccc(NC(=O)c2ccccc2C(F)(F)F)c1` was tested, and the outcome was “inactive”.
In the case of `CS(=O)(=O)c1cc(C(F)(F)F)ccc1C(=O)c1cnoc1C1CC1`, the outcome is reported as “inactive”.
`CCOP(=O)(OCC)Oc1nc(Cl)c(Cl)cc1Cl` was tested, and the AC50 was 76.4 µM (active).
With `CCOP(=S)(OCC)Oc1nc(Cl)n(C(C)C)n1` the outcome was “inactive”.
With `CCOc1nc(F)cc2nc(S(=O)(=O)Nc3c(Cl)cccc3Cl)nn12` the AC50 was 7.91 µM (active).
For `COP(=S)(OC)SCn1nnc2ccccc2c1=O`, the outcome was “inactive”.
For `CNC(=O)N(C)c1nnc(C(C)(C)C)s1`, the outcome was “inactive”.
With `Clc1nc(Cl)nc(Nc2ccccc2Cl)n1` the outcome was “inactive”.
With `Nc1c(Cl)c(Cl)nc(C(=O)O)c1Cl` the outcome was “inactive”.
`Nc1c(Cl)c(F)nc(OCC(=O)O)c1Cl` was tested, and the outcome was “inactive”.
`CC1(C)CCC(=Cc2ccc(Cl)cc2)C1(O)Cn1cncn1` (configuration not stated) was tested, and the outcome was “inactive”.
In the case of `CSC(=O)c1c(C(F)F)nc(C(F)(F)F)c(C(=O)SC)c1CC(C)C`, the AC50 is reported as 9.66 µM (active).
`CCCCC(C#N)(Cn1cncn1)c1ccc(Cl)cc1` (configuration not stated) was tested, and the outcome was “inactive”.
With `O=C(O)c1c(Cl)ccc2cc(Cl)cnc12` the outcome was “inactive”.
For `O=P(O)(O)CCCl`, the outcome was “inactive”.
In the case of `Cc1cnc(C2=NC(C)(C(C)C)C(=O)N2)c(C(=O)O)c1` (configuration not stated), the outcome is reported as “inactive”.
In the case of `CCOC(=O)C(C)OC(=O)c1cc(Oc2ccc(C(F)(F)F)cc2Cl)ccc1[N+](=O)[O-]` (configuration not stated), the AC50 is reported as 21.9 µM (active).
In the case of `COC(=O)N(C(=O)N1CO[C@@]2(C(=O)OC)Cc3cc(Cl)ccc3C2=N1)c1ccc(OC(F)(F)F)cc1`, the outcome is reported as “inactive”.
With `CC1(C)C(C=C(Cl)Cl)C1C(=O)OC(C#N)c1cccc(Oc2ccccc2)c1` (configuration not stated) the outcome was “inactive”.
With `Cc1cc(C)nc(Nc2ccccc2)n1` the outcome was “inactive”.
For `O=c1n(Cl)c(=O)n(Cl)c(=O)n1Cl`, the outcome was “inactive”.
With `CO/N=C(/C1=NOCCO1)c1ccccc1Oc1ncnc(Oc2ccccc2Cl)c1F` the AC50 was 50 µM (active).
For `COCC(=O)N(c1c(C)cccc1C)C(C)C(=O)OC` (configuration not stated), the outcome was “inactive”.
For `C=CCOC(=O)C(C)(C)OC(=O)c1cc(-n2c(=O)cc(C(F)(F)F)n(C)c2=O)ccc1Cl`, the outcome was “inactive”.
For `COC(=O)c1c(C(F)F)nc(C(F)(F)F)c(C2=NCCS2)c1CC(C)C`, the AC50 was 50 µM (active).
For `CN=C=S`, the outcome was “inactive”.
For `CC(C)NC(=O)N1CC(=O)N(c2cc(Cl)cc(Cl)c2)C1=O`, the outcome was “inactive”.
`COc1cc(OC)nc(NC(=O)NS(=O)(=O)c2ncccc2OCC(F)(F)F)n1` was tested, and the outcome was “inactive”.
`COP(=O)(OC)O/C(C)=C/C(=O)N(C)C` was tested, and the outcome was “inactive”.
For `CCOc1cc(C(C)(C)C)ccc1C1COC(c2c(F)cccc2F)=N1` (configuration not stated), the AC50 was 8.66 µM (active).

These compounds were tested on Broad substrate specificity ATP-binding cassette transporter ABCG2 (Homo sapiens) (UniProt Q9UNQ0) (assay: LTEA_HepaRG_ABCG2: Life Technologies and Expression Analysis (LTEA) Assay for ABC Transporter (ABCG2) using HepaRG (AID 2283465)). Settings: mRNA level, 48 h; actives raise or lower the signal.
Chain of Broad substrate specificity ATP-binding cassette transporter ABCG2 (Homo sapiens) (Q9UNQ0 whole entry, looked up): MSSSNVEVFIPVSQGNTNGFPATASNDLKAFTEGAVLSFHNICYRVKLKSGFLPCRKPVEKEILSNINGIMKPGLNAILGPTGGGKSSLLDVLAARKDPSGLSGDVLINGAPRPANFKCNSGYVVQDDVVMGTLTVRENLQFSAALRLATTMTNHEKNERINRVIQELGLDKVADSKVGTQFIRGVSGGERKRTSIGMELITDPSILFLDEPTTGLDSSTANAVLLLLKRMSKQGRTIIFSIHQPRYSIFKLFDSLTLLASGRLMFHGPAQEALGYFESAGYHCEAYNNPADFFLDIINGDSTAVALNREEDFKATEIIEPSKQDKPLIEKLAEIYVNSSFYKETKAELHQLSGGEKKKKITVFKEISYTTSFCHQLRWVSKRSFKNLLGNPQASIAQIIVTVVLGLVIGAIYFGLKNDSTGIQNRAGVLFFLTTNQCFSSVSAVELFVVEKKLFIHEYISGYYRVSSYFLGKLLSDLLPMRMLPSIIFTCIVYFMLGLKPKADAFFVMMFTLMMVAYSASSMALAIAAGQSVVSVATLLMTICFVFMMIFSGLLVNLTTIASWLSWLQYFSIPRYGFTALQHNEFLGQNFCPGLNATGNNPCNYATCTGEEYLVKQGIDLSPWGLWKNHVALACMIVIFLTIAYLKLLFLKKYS
Summary of the method: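 Gene expression of ABCG2 in HepaRG liver cells is quantified by qRT-PCR following 48 h exposure across an eight-point series topping at 100 uM. Values come from bidirectional fitting relative to DMSO vehicle.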
`CNC(=O)Oc1cccc2ccccc12` was tested, and the outcome was “inactive”.
For `CCSC(=O)N1CCCCCC1`, the outcome was “inactive”.
`COc1ccc(-c2ccccc2)cc1NNC(=O)OC(C)C` was tested, and the outcome was “inactive”.
With `CC(C)=CC1C(C(=O)OCc2coc(Cc3ccccc3)c2)C1(C)C` (configuration not stated) the outcome was “inactive”.
In the case of `OC(c1ccc(Cl)cc1)(c1ccc(Cl)cc1)C(Cl)(Cl)Cl`, the AC50 is reported as 50 µM (active).
For `COC(=O)NS(=O)(=O)c1ccc(N)cc1`, the outcome was “inactive”.
With `CC(C)Oc1cccc(NC(=O)c2ccccc2C(F)(F)F)c1` the outcome was “inactive”.
With `CS(=O)(=O)c1cc(C(F)(F)F)ccc1C(=O)c1cnoc1C1CC1` the outcome was “inactive”.
`CCOP(=O)(OCC)Oc1nc(Cl)c(Cl)cc1Cl` was tested, and the outcome was “inactive”.
In the case of `CCOP(=S)(OCC)Oc1nc(Cl)n(C(C)C)n1`, the outcome is reported as “inactive”.
With `CCOc1nc(F)cc2nc(S(=O)(=O)Nc3c(Cl)cccc3Cl)nn12` the outcome was “inactive”.
In the case of `COP(=S)(OC)SCn1nnc2ccccc2c1=O`, the AC50 is reported as 15.5 µM (active).
For `CNC(=O)N(C)c1nnc(C(C)(C)C)s1`, the outcome was “inactive”.
`Clc1nc(Cl)nc(Nc2ccccc2Cl)n1` was tested, and the outcome was “inactive”.
For `Nc1c(Cl)c(Cl)nc(C(=O)O)c1Cl`, the outcome was “inactive”.
With `Nc1c(Cl)c(F)nc(OCC(=O)O)c1Cl` the outcome was “inactive”.
`CC1(C)CCC(=Cc2ccc(Cl)cc2)C1(O)Cn1cncn1` (configuration not stated) was tested, and the outcome was “inactive”.
`CSC(=O)c1c(C(F)F)nc(C(F)(F)F)c(C(=O)SC)c1CC(C)C` was tested, and the outcome was “inactive”.
In the case of `CCCCC(C#N)(Cn1cncn1)c1ccc(Cl)cc1` (configuration not stated), the AC50 is reported as 4.77 µM (active).
With `O=C(O)c1c(Cl)ccc2cc(Cl)cnc12` the outcome was “inactive”.
With `O=P(O)(O)CCCl` the outcome was “inactive”.
`Cc1cnc(C2=NC(C)(C(C)C)C(=O)N2)c(C(=O)O)c1` (configuration not stated) was tested, and the outcome was “inactive”.
`CCOC(=O)C(C)OC(=O)c1cc(Oc2ccc(C(F)(F)F)cc2Cl)ccc1[N+](=O)[O-]` (configuration not stated) was tested, and the AC50 was 19.2 µM (active).
In the case of `COC(=O)N(C(=O)N1CO[C@@]2(C(=O)OC)Cc3cc(Cl)ccc3C2=N1)c1ccc(OC(F)(F)F)cc1`, the outcome is reported as “inactive”.
For `CC1(C)C(C=C(Cl)Cl)C1C(=O)OC(C#N)c1cccc(Oc2ccccc2)c1` (configuration not stated), the AC50 was 10.8 µM (active).
For `Cc1cc(C)nc(Nc2ccccc2)n1`, the outcome was “inactive”.
In the case of `O=c1n(Cl)c(=O)n(Cl)c(=O)n1Cl`, the outcome is reported as “inactive”.
For `CO/N=C(/C1=NOCCO1)c1ccccc1Oc1ncnc(Oc2ccccc2Cl)c1F`, the AC50 was 8.72 µM (active).
For `COCC(=O)N(c1c(C)cccc1C)C(C)C(=O)OC` (configuration not stated), the outcome was “inactive”.
In the case of `C=CCOC(=O)C(C)(C)OC(=O)c1cc(-n2c(=O)cc(C(F)(F)F)n(C)c2=O)ccc1Cl`, the outcome is reported as “inactive”.
`COC(=O)c1c(C(F)F)nc(C(F)(F)F)c(C2=NCCS2)c1CC(C)C` was tested, and the outcome was “inactive”.
With `CN=C=S` the outcome was “inactive”.
For `CC(C)NC(=O)N1CC(=O)N(c2cc(Cl)cc(Cl)c2)C1=O`, the AC50 was 15 µM (active).
In the case of `COc1cc(OC)nc(NC(=O)NS(=O)(=O)c2ncccc2OCC(F)(F)F)n1`, the outcome is reported as “inactive”.
In the case of `COP(=O)(OC)O/C(C)=C/C(=O)N(C)C`, the outcome is reported as “inactive”.
`CCOc1cc(C(C)(C)C)ccc1C1COC(c2c(F)cccc2F)=N1` (configuration not stated) was tested, and the AC50 was 9.15 µM (active).
